Results on 40 sequences are retold here after the supplement of paper PMC6555819.

This assay has as its system VDR:RXRa (NR concentration 270 nM, RXRa partner concentration 90 nM). The assay can be described thus: PBM binding z-score (relative to random genomic background probes); higher = stronger binding; sequences stand for … in GC…GCGATTGACAGCGTAGAATGAAGG
As to the method:
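Protein-binding microarray (Agilent 4x180K custom design, double-stranded 60-nt probes: 5' GC cap, 34-nt variable region, 24-nt constant primer region; full probe sequence given). Purified or IVT nuclear receptor:RXRα heterodimers (3:1 NR:RXRα, mostly 270:90 nM) or homodimers were incubated for 1 h in PBS with 2% milk and no ligand, then detected with Alexa488 antibodies. Fluorescence from o1-orientation probes (~5 replicates averaged) was converted to z-scores against 500 random hg19 background probes. Variable regions are seed direct-repeat (DR0–DR5) sites, all their single-nucleotide variants and half-site ablations.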
Regarding CCTGCTAGGTCAATGGTCACCTAAAGCAGCTCGC, the PBM binding z-score came to 1.45.

CCTAATGGGCCATCAGGTCATTGATATCAACGTT came in with a PBM binding z-score of 2.04.

Sequence TCTTGTAAATCAAGCAGGTTAAGAAAGCCTGAGT returned a PBM binding z-score of 0.479.

The sequence TGAATGAGGTTAAAGATCAGGGAACGTGGCGTCG had a PBM binding z-score of 1.99.

Sequence AGAATGAGGTTATACATAGATCAGGGAAGAAAGT yielded a PBM binding z-score of 1.5.

In the case of CAAACTAGGTCAAGAAGTCAAAGTCCGCTTCCCG, the PBM binding z-score worked out at 1.93.

With CCTACTGGGCCGAAGGTCATTGATTCCAATGCTC, the PBM binding z-score was found to be 2.51.

GCTAGCAGGCCATTGGGGTCACTCAATGACGGGC showed a PBM binding z-score of 6.04.

Regarding GTACCAAGGTGAATAAGTCGTTGATGAGTAGGCG, the PBM binding z-score was determined as 0.0767.

In turn, TAGCCCAGGTCAGATCGGGCCAGTATACGCTATA gave a PBM binding z-score of 0.983.

AGAATGAGGTTATACGTAGATCAGAGAAGAAAGT displayed a PBM binding z-score of 1.29.

The sequence CGAACTAGGTCATCCAGGCCAGTGAATACATTGA returned a PBM binding z-score of 3.97.

AGAATGAGGTTACCACAGATCAGGGAAACGCTTG had a PBM binding z-score of 1.23.

With ATCTTTAGGTAAGACTCAGTTCAGTGAAGAACGC, the PBM binding z-score came to 0.748.

Take GCGACTGGGGCATCATCAGGTTACCATAACTTAA: the PBM binding z-score was found to be 0.00777.

CACGAAAGGTCGGTTGAGGTGAGTATACGGATAA yielded a PBM binding z-score of 2.37.

In turn, CGTACTGGGCCAAAGGTCATTGATTCCAATGCTC had a PBM binding z-score of 5.07.

Regarding AGTCAAAGTTCAGGACTAGGTAACGTAAAGCACG, the PBM binding z-score worked out at 2.4.

With GCGACTGGGGCATCAGCAGCTTACCATAACTTAA, the PBM binding z-score was -0.708.

As for GCTGCTTGGTCAACTGATGGTCAGCTAAAGCTCG, the PBM binding z-score is -0.687.

The sequence TCTTGTAGATTAATAGAGGTTAAGAAAGTGCGCT displayed a PBM binding z-score of 2.11.

CAAACTAGGTCACGAAAGGTCACAGTCGAATGAC yielded a PBM binding z-score of 6.75.

CGGAGTAGGTTATGGGGCATTCAGGCAACGGTGA yielded a PBM binding z-score of 0.00597.

On to AGTCAAAATTCAGGACGAGGTAACGTAAAGCACG, for which the PBM binding z-score was -0.107.

AGAATGAGGTTATACGTAGATGAGGGAAGAAAGT: the PBM binding z-score was determined as 1.53.

Regarding ACTTACGGGTCAACGAGGTTATAGCCCGCGTATA, the PBM binding z-score came to 7.59.

For the sequence CGTGAAAGTTCAACTAAGGTAACGTAAAGCACGC, the PBM binding z-score came out at 4.46.

As to CGAACTAGGACAGAACAGGACAGTGAAGGATGAT, the PBM binding z-score was -0.358.

In the case of TCTATTAGTTGATTAGAGCAACCGAAACAGCGGA, the PBM binding z-score was 0.404.

Turning to CCGACTGGGGCATCAGGTTACCATAAGCCAGCCC, the PBM binding z-score is -0.451.

Turning to CGAACTAGGTCATCCAGGAGAGTGAATACATTGA, the PBM binding z-score is 2.35.

The sequence CAAACTAGGTCAAAGGTTAAAGTCGAGCCAACCA had a PBM binding z-score of 4.87.

In turn, ACTAGTTGGTCAGCTGAGGCCACACACAATTCGG returned a PBM binding z-score of 0.307.

In turn, TCGAGGAGGTTAGGGGCATTCAGAATGGCGTCGA gave a PBM binding z-score of 1.03.

Sequence GCTAGTTGGTCTGTAAAAGGTCACACACCGGTCG returned a PBM binding z-score of 3.94.

For ATATGTAGGTTATCAGGTCATTCAGTTTGCGCAT, the PBM binding z-score stood at 4.71.

Consider GCGACTGGGGCATAAGCAGGTTACCATAACTTAA, for which the PBM binding z-score is -0.0344.

Consider GCGACTGGGGCAAAGCAGGGTACCATAAGGTTGG, for which the PBM binding z-score was -0.276.

CCTACTGGGCCAAAAAGGTTATTGATGCCGATAA: the PBM binding z-score worked out at 1.6.

CCTTACGGGTCCCGAGGTTATAGCACGACGAGCG: the PBM binding z-score was 0.198.
